In PubChem BioAssay (NCI):
Compounds without any hit were thinned out: in the full panel of roughly 79,000, 15% have a hit. Calls of active or inactive are those of the source. No stated cut-off is given here; in the data, active means growth inhibition above about 70%; inactive means the rest.

Key:
[1] = NCI Yeast Anticancer Drug Screen. Data for the wt1 strain (AID 149);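 further: 0% = growth of vehicle-treated wt1 cultures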; settings: S. cerevisiae wt1 strain (SPY 50644) growth inhibition, active compounds read high
Summary of the method: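 Measured: growth of wt1 yeast under compound versus vehicle treatment, reported as inhibition.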

[2] = NCI Yeast Anticancer Drug Screen. Data for the rad50EPP+ strain (AID 151);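 further: 0% = growth of vehicle-treated control cultures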; settings: S. cerevisiae rad50 mutant strain, active compounds read high
Summary of the method: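 Vehicle-normalised growth inhibition; rad50EPP+ yeast strain, altered in DNA damage repair, compound-treated.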

[3] = NCI Yeast Anticancer Drug Screen. Data for the mgt1 strain (AID 153); settings: S. cerevisiae mgt1 mutant growth inhibition, active compounds read high
Summary of the method: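 Vehicle-normalized growth inhibition is determined in mgt1 yeast, a strain selected for a defined alteration in DNA repair or cell cycle control.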

[4] = NCI Yeast Anticancer Drug Screen. Data for the rad50 strain (AID 155);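 further: 0% = growth of vehicle-only cultures of the same strain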; settings: S. cerevisiae rad50 strain growth inhibition, active compounds read high
Summary of the method: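 Growth of the mutant yeast was measured after compound exposure and referenced to vehicle-treated cultures.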

[5] = NCI Yeast Anticancer Drug Screen. Data for the mec2-1 strain (AID 157); settings: S. cerevisiae mec2-1 strain, active compounds read high
Summary of the method: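 Mutant yeast (mec2-1) grown with compound; growth inhibition relative to vehicle control reported.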

[6] = NCI Yeast Anticancer Drug Screen. Data for the rad14 strain (AID 159);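 further: 0% = growth of vehicle-treated control cultures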; settings: S. cerevisiae rad14 strain growth inhibition, active compounds read high
Summary of the method: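 Here, inhibition of yeast growth was measured after compound exposure, using a strain with a genetic defect in DNA damage repair and vehicle-treated cultures as the reference.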

[7] = NCI Yeast Anticancer Drug Screen. Data for the sgs1 mgt1 strain (AID 161);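 further: 0% = growth of cultures given vehicle only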; settings: S. cerevisiae sgs1 mgt1 strain, active compounds read high
Summary of the method: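 Growth of a repair-deficient yeast mutant was monitored after compound treatment and expressed as inhibition relative to vehicle-treated cultures.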

[8] = NCI Yeast Anticancer Drug Screen. Data for the CLN2oe strain (AID 163);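 further: 0% = growth of vehicle-only control cultures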; settings: S. cerevisiae CLN2oe strain, active compounds read high
Summary of the method: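 Compounds are applied to yeast harbouring a defined cell-cycle control change; reduced growth compared with vehicle-treated controls gives the value.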

[9] = NCI Yeast Anticancer Drug Screen. Data for the cln2 rad14 strain (AID 165);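 further: 0% = growth equal to vehicle treated cultures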; settings: S. cerevisiae cln2 rad14 strain, active compounds read high
Summary of the method: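 Readout is yeast growth inhibition versus vehicle-treated controls, using a strain with cln2 and rad14 alterations exposed to compound.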

[10] = NCI Yeast Anticancer Drug Screen. Data for the bub3 strain (AID 167); settings: S. cerevisiae bub3 mutant strain, active compounds read high
Summary of the method: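 Whole-cell yeast assay. The mutant strain was incubated with compounds, and growth inhibition was determined by comparison with vehicle-treated cells.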

[11] = NCI Yeast Anticancer Drug Screen. Data for the wt2 strain (AID 169);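 further: 0% = growth of vehicle-treated yeast cultures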; settings: S. cerevisiae wt2 strain growth inhibition, active compounds read high
Summary of the method: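 Against vehicle-treated controls, the growth of yeast exposed to each compound was compared, and the inhibition was recorded.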

[12] = NCI Yeast Anticancer Drug Screen. Data for the mlh1 strain (AID 171);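 further: 0% = growth of vehicle-treated control cultures of the same strain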; settings: S. cerevisiae mlh1 strain growth inhibition, active compounds read high
Summary of the method: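 Measured: yeast growth. Reference: vehicle-treated controls. Organism: strain with a defined alteration affecting DNA damage repair or cell cycle control, treated with compound.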

[13] = NCI Yeast Anticancer Drug Screen. Data for the mlh1 rad18 strain (AID 175); settings: S. cerevisiae mlh1 rad18 strain growth inhibition, active compounds read high
Summary of the method: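 Genetically defined yeast (DNA repair-deficient) exposed to compounds; growth inhibition determined relative to vehicle.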

[14] = NCI Yeast Anticancer Drug Screen. Data for the rad18 strain (AID 177); settings: S. cerevisiae rad18 mutant growth inhibition, active compounds read high
Summary of the method: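 Vehicle-treated cultures served as the baseline for scoring compound-induced growth inhibition in DNA-repair-mutant yeast.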

[15] = at 5.0 µM (retest, dose inferred, filed as 0.5)
[16] = at 50.0 µM (retest, dose inferred, filed as 5.0)

Measured: growth inhibition

Cc1ccc(Nc2n[nH]c(=S)s2)cc1
active: [1]; at 100.0 µM 92% | [3]; at 100.0 µM 94% | [4]; at 33.0 µM 72% | [4]; [16] 80% | [4]; at 50.0 µM 87% | [4]; at 100.0 µM 93% | [5]; at 50.0 µM 86% | [5]; at 100.0 µM 93% | [6]; at 33.0 µM 81% | [6]; at 100.0 µM 95% | [7]; [16] 91% | [8]; at 100.0 µM 91% | [9]; [16] 94% | [10]; [16] 91% | [10]; at 100.0 µM 93% | [11]; at 100.0 µM 92% | [12]; at 100.0 µM 92% | [13]; at 50.0 µM 85.7% | [14]; at 33.0 µM 80% | [14]; at 100.0 µM 94%
inactive: [1]; at 1.2 µM -21% | [1]; at 3.7 µM -12% | [1]; at 11.0 µM -19% | [1]; at 33.0 µM 35% | [2]; at 1.2 µM -13% | [2]; at 3.7 µM -10% | [2]; at 11.0 µM -11% | [2]; at 33.0 µM 6% | [2]; at 100.0 µM 68% | [3]; at 1.2 µM -6% | [3]; at 3.7 µM -5% | [3]; at 11.0 µM -3% | [3]; at 33.0 µM 65% | [4]; at 1.2 µM 5% | [4]; at 3.7 µM -1% | [4]; [15] 44% | [4]; at 11.0 µM 0% | [5]; at 1.2 µM -13% | [5]; at 3.7 µM -29% | [5]; [15] 39% | [5]; at 11.0 µM -27% | [5]; at 33.0 µM 13% | [5]; [16] 55% | [6]; at 1.2 µM -14% | [6]; at 3.7 µM -28% | [6]; at 11.0 µM -11% | [7]; [15] 1% | [8]; at 1.2 µM 11% | [8]; at 3.7 µM 2% | [8]; at 11.0 µM 3% | [8]; at 33.0 µM 40% | [9]; [15] 60% | [10]; at 1.2 µM 1% | [10]; at 3.7 µM -12% | [10]; [15] 45% | [10]; at 11.0 µM -3% | [10]; at 33.0 µM 53% | [11]; at 1.2 µM -12% | [11]; at 3.7 µM -6% | [11]; at 11.0 µM -17% | [11]; at 33.0 µM 47% | [12]; at 1.2 µM -10% | [12]; at 3.7 µM -34% | [12]; at 11.0 µM -23% | [12]; at 33.0 µM 29% | [13]; [15] 36% | [13]; [16] 60% | [14]; at 1.2 µM -17% | [14]; at 3.7 µM -10% | [14]; at 11.0 µM 0%
